In PubChem BioAssay (EPA / NIEHS):
Inconclusive results are not listed. Activity calls are given as the source filed them. The calls were made as follows, unless noted: active = hit-call score of the fitted dose curve at least 0.9, where 1 is the maximum; inactive = score below 0.9.

Columns and labels:
[1] = read-out: Fatty acid synthase (Homo sapiens) (UniProt P49327); experiment: LTEA_HepaRG_FASN: Life Technologies and Expression Analysis (LTEA) Assay for Fatty Acid Synthase (FASN) using HepaRG (AID 2283448); conditions: mRNA level, 48 h; actives raise or lower the signal
Summary of the method: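 HepaRG, 48 h exposure, 8-pt half-log series top 100 uM, 0.5% DMSO vehicle, duplicates. Readout: FASN transcript by Fluidigm qRT-PCR; housekeeping-normalized; bidirectional curve fit vs DMSO baseline.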

[2] = read-out: Cyclin D2 (CCND2), CCND2 (gene 894); experiment: LTEA_HepaRG_CCND2: Life Technologies and Expression Analysis (LTEA) Assay for Cyclin D2 (CCND2) using HepaRG (AID 2283449); conditions: mRNA level, 48 h; actives raise or lower the signal;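 also: CCND2 transcript measured by TaqMan qRT-PCR and normalised to three housekeeping genes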
Summary of the method: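 In this HepaRG study, an eight-point concentration series (max 100 uM, 0.5% DMSO) is applied for 48 h. CCND2 mRNA change is derived by qRT-PCR normalised to ACTB, GAPDH and POLR2A.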

[3] = read-out: Cyclin Dependent Kinase Inhibitor 1A (CDKN1A), CDKN1A (gene 1026); experiment: LTEA_HepaRG_CDKN1A: Life Technologies and Expression Analysis (LTEA) Assay for Cyclin Dependent Kinase Inhibitor 1A (CDKN1A) using HepaRG (AID 2283450); conditions: mRNA level, 48 h; actives raise or lower the signal
Summary of the method: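 Gain or loss of CDKN1A transcript is scored by bidirectional fitting against 0.5% DMSO vehicle. Human HepaRG cultures receive chemicals for 48 h across an 8-point series peaking at 100 uM; expression comes from qRT-PCR.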

[4] = read-out: Cyclin D1 (CCND1), CCND1 (gene 595); experiment: LTEA_HepaRG_CCND1: Life Technologies and Expression Analysis (LTEA) Assay for Cyclin D1 (CCND1) using HepaRG (AID 2283451); conditions: mRNA level, 48 h; actives raise or lower the signal;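 as to AC50: TaqMan qRT-PCR transcript level normalised to ACTB GAPDH and POLR2A housekeeping genes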
Summary of the method: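 Expression change is measured by qRT-PCR in HepaRG cells after 48 h treatment across eight concentrations topping at 100 uM, with duplicate wells and DMSO (0.5%) serving as baseline for bidirectional fitting.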

[5] = read-out: catalase (CAT), CAT (gene 847); experiment: LTEA_HepaRG_CAT: Life Technologies and Expression Analysis (LTEA) Assay for catalase (CAT) using HepaRG (AID 2283452); conditions: mRNA level, 48 h; actives raise or lower the signal
Summary of the method: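 Differentiated HepaRG cells in serum-free induction medium were dosed 48 h in duplicate, eight half-log concentrations from 100 uM in 0.5% DMSO. Transcript measured by TaqMan qRT-PCR, normalised to ACTB/GAPDH/POLR2A, fitted bidirectionally against DMSO.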

[6] = read-out: flavin-containing dimethylaniline monooxygenases 3 (FMO3), FMO3 (gene 2328); experiment: LTEA_HepaRG_FMO3: Life Technologies and Expression Analysis (LTEA) Assay for flavin-containing dimethylaniline monooxygenases 3 (FMO3) using HepaRG (AID 2283453); conditions: mRNA level, 48 h; actives raise or lower the signal
Summary of the method: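 Eight-point concentration-response in serum-free HepaRG cultures (top 100 uM, 0.5% DMSO, 48 h). Read-out: FMO3 mRNA level normalized to three endogenous control genes, fitted bidirectionally versus vehicle.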

[7] = read-out: Cytochrome P450 (CYP1A1), CYP1A1 (gene 1543); experiment: LTEA_HepaRG_CYP1A1: Life Technologies and Expression Analysis (LTEA) Assay for Cytochrome P450 (CYP1A1) using HepaRG (AID 2283454); conditions: mRNA level, 48 h; actives raise or lower the signal
Summary of the method: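 Using HepaRG cultures with 0.5% DMSO as vehicle, eight-concentration exposures (max 100 uM) lasted 48 h. Transcript levels were measured by TaqMan qRT-PCR and normalized to ACTB, GAPDH and POLR2A.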

[8] = read-out: CFLAR gene, CFLAR (gene 8837); experiment: LTEA_HepaRG_CFLAR: Life Technologies and Expression Analysis (LTEA) Assay for CFLAR gene using HepaRG (AID 2283455); conditions: mRNA level, 48 h; actives raise or lower the signal
Summary of the method: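 Gain- or loss-of-signal changes in CFLAR transcript were fitted bidirectionally relative to 0.5% DMSO. Cells (HepaRG, duplicate wells) were dosed for 48 h across eight half-log concentrations topping at 100 uM; quantitation by TaqMan qRT-PCR.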

[9] = read-out: Forkhead box O1 (FOXO1), FOXO1 (gene 2308); experiment: LTEA_HepaRG_FOXO1: Life Technologies and Expression Analysis (LTEA) Assay for Forkhead box O1 (FOXO1) using HepaRG (AID 2283456); conditions: mRNA level, 48 h; actives raise or lower the signal
Summary of the method: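 Using one lot of HepaRG hepatic cells kept in 0.5% DMSO, the team applied test chemicals in duplicate, half-log dilutions from 100 uM, for 48 h. Expression, normalised to ACTB/GAPDH/POLR2A, was compared with vehicle in either direction.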

[10] = molecular target: Peroxisome proliferator-activated receptor gamma (Homo sapiens) (UniProt P37231); experiment: OT_PPARg_PPARgSRC1_0480: Odyssey Thera (OT) 8-hour Protein-Complementation Assay for Peroxisome Proliferator-activated Receptor Gamma / SRC-1 Co-activator (AID 2283387; active = hit-call score of the fitted dose curve at least 0.9, where 1 is the maximum;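 also: nuclear to cytoplasmic split Venus YFP fluorescence ratio reporting PPARg SRC-1 interaction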)
Summary of the method: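 Split-YFP (IFP1/IFP2) PPARg/SRC-1 reporter, HEK293T, 37 °C, 5% CO2; 8 h compound; formaldehyde fix + Draq5; high-content imaging, N/C ratio, ≥350 cells/image, positive direction vs DMSO.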

[11] = molecular target: Peroxisome proliferator-activated receptor gamma (Homo sapiens) (UniProt P37231); experiment: OT_PPARg_PPARgSRC1_1440: Odyssey Thera (OT) 24-hour Protein-Complementation Assay for Peroxisome Proliferator-activated Receptor Gamma/ SRC-1 Co-activator (AID 2283388; active = hit-call score of the fitted dose curve at least 0.9, where 1 is the maximum;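 also: nuclear to cytoplasmic ratio of reconstituted Venus YFP fluorescence in fixed imaged cells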)
Summary of the method: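 Cells carrying the PPARg/SRC-1 fragment-complementation reporter receive compound for 24 hours, are fixed and counterstained with Draq5, then imaged. Increased nuclear relative to cytoplasmic YFP fluorescence above DMSO baseline indicates binding activity.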

[12] = CEETOX_H295R_11DCORT: CeeTox H295R High-throughput Steroidogenesis Assay for 11-Deoxycortisol (11DCORT) (AID 2283432); conditions: actives raise or lower the signal;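 as to AC50: 11-deoxycortisol secreted into the medium measured by LC-MS/MS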
Summary of the method: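 Steroidogenesis in human H295R cells: 48 h chemical exposure after forskolin priming, 11-deoxycortisol measured by LC-MS/MS.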

[13] = CEETOX_H295R_OHPREG: CeeTox H295R High-throughput Steroidogenesis Assay for OH-Pregnenolone (OHPREG) (AID 2283434); conditions: actives raise or lower the signal
Summary of the method: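 Readout: HPLC-MS/MS of 17alpha-hydroxypregnenolone in medium after 48 h chemical exposure of H295R cells pretreated with forskolin. Values fitted bidirectionally relative to DMSO; chemicals reducing viability to 20–70% were retested after 10-fold dilution.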

[14] = CEETOX_H295R_OHPROG: CeeTox H295R High-throughput Steroidogenesis Assay for OH-Progesterone (OHPROG) (AID 2283435); conditions: actives raise or lower the signal;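 as to AC50: 17alpha-hydroxyprogesterone secreted into medium measured by HPLC-MS/MS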
Summary of the method: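 HPLC-MS/MS quantification of 17alpha-hydroxyprogesterone secreted by H295R cells after 48 h chemical exposure, following 48 h 10 uM forskolin prestimulation. Gain or loss of signal fitted relative to DMSO. Viability checked by MTT in the same wells.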

[15] = CEETOX_H295R_CORTISOL: CeeTox H295R High-throughput Steroidogenesis Assay for Cortisol (AID 2283438); conditions: actives raise or lower the signal;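 also: cortisol secreted into medium quantified by LC-MS/MS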
Summary of the method: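 Read-out: cortisol in culture medium by reverse-phase C18 HPLC with ESI-positive tandem MS, after MTBE liquid-liquid extraction. Cells: human adrenal H295R, forskolin-primed (10 uM, 48 h) before 48 h chemical exposure in 0.1% DMSO.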

[16] = CEETOX_H295R_DOC: CeeTox H295R High-throughput Steroidogenesis Assay for DOC (AID 2283439); conditions: actives raise or lower the signal
Summary of the method: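 Human adrenocortical H295R cells, passages up to 10, received 10 uM forskolin for 48 h before chemical addition. After another 48 h exposure in 0.1% DMSO, secreted DOC was measured by LC-MS/MS, with gain or loss fitted against DMSO controls.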

[17] = CEETOX_H295R_ESTRADIOL: CeeTox H295R High-throughput Steroidogenesis Assay for Estradiol (AID 2283440); conditions: actives raise or lower the signal;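 also: estradiol secreted into medium quantified by LC-MS/MS after dansyl derivatisation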
Summary of the method: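 Readout is estradiol in conditioned medium, quantified by reverse-phase HPLC-MS/MS against a 7-point standard curve. Cells: H295R, forskolin-stimulated, then dosed 48 h in 0.1% DMSO; activity fitted in both directions relative to DMSO.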

[18] = CEETOX_H295R_ESTRONE: CeeTox H295R High-throughput Steroidogenesis Assay for Estrone (AID 2283441); conditions: actives raise or lower the signal;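 also: estrone secreted into medium measured by LC-MS/MS after dansyl derivatization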
Summary of the method: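 Forskolin-stimulated H295R cells are treated 48 h with chemical, and estrone in the medium is measured by LC-MS/MS. Activity is fitted in both directions relative to DMSO controls, with chemicals diluted until MTT viability reaches at least 70%.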

[19] = read-out: Tumor necrosis factor receptor superfamily member 6 (Homo sapiens) (UniProt P25445); experiment: LTEA_HepaRG_FAS: Life Technologies and Expression Analysis (LTEA) Assay for Fas cell surface death receptor (FAS) using HepaRG (AID 2283447); conditions: mRNA level, 48 h; actives raise or lower the signal
Summary of the method: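 Differentiated human HepaRG cells, pre-cultured 48 h, were exposed in duplicate for 48 h to 8-point half-log concentrations (top 100 uM, 0.5% DMSO) in serum-free induction medium; FAS mRNA measured by qRT-PCR, normalized to ACTB/GAPDH/POLR2A, bidirectional fit versus DMSO.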

[20] = CEETOX_H295R_ANDR: CeeTox H295R High-throughput Steroidogenesis Assay for Androstenedione (ANDR) (AID 2283436); conditions: actives raise or lower the signal;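 also: human H295R adrenal cells exposed for 48 h with androstenedione measured in medium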
Summary of the method: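 Steroidogenesis in H295R adrenal cells after 48 h dosing; androstenedione quantified by LC-MS/MS, with DMSO as negative control and baseline for bidirectional curve fitting.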

Measured: AC50

Sequence of Peroxisome proliferator-activated receptor gamma (Homo sapiens) (P37231 whole entry, looked up, the tested form may be a part): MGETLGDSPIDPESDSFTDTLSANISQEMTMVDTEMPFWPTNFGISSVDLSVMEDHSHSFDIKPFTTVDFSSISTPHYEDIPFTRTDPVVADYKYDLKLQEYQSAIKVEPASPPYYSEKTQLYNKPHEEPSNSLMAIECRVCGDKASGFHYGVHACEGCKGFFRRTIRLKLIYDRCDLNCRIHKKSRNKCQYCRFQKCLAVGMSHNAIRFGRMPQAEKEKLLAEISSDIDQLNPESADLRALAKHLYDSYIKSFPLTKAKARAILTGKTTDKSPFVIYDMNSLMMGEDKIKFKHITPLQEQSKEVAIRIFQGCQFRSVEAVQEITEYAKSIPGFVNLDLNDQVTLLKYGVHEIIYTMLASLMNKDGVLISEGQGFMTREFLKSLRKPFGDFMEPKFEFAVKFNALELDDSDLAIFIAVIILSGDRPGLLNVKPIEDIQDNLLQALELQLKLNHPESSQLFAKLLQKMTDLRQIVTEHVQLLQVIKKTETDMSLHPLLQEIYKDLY
Sequence of Fatty acid synthase (Homo sapiens) (P49327 whole entry, looked up): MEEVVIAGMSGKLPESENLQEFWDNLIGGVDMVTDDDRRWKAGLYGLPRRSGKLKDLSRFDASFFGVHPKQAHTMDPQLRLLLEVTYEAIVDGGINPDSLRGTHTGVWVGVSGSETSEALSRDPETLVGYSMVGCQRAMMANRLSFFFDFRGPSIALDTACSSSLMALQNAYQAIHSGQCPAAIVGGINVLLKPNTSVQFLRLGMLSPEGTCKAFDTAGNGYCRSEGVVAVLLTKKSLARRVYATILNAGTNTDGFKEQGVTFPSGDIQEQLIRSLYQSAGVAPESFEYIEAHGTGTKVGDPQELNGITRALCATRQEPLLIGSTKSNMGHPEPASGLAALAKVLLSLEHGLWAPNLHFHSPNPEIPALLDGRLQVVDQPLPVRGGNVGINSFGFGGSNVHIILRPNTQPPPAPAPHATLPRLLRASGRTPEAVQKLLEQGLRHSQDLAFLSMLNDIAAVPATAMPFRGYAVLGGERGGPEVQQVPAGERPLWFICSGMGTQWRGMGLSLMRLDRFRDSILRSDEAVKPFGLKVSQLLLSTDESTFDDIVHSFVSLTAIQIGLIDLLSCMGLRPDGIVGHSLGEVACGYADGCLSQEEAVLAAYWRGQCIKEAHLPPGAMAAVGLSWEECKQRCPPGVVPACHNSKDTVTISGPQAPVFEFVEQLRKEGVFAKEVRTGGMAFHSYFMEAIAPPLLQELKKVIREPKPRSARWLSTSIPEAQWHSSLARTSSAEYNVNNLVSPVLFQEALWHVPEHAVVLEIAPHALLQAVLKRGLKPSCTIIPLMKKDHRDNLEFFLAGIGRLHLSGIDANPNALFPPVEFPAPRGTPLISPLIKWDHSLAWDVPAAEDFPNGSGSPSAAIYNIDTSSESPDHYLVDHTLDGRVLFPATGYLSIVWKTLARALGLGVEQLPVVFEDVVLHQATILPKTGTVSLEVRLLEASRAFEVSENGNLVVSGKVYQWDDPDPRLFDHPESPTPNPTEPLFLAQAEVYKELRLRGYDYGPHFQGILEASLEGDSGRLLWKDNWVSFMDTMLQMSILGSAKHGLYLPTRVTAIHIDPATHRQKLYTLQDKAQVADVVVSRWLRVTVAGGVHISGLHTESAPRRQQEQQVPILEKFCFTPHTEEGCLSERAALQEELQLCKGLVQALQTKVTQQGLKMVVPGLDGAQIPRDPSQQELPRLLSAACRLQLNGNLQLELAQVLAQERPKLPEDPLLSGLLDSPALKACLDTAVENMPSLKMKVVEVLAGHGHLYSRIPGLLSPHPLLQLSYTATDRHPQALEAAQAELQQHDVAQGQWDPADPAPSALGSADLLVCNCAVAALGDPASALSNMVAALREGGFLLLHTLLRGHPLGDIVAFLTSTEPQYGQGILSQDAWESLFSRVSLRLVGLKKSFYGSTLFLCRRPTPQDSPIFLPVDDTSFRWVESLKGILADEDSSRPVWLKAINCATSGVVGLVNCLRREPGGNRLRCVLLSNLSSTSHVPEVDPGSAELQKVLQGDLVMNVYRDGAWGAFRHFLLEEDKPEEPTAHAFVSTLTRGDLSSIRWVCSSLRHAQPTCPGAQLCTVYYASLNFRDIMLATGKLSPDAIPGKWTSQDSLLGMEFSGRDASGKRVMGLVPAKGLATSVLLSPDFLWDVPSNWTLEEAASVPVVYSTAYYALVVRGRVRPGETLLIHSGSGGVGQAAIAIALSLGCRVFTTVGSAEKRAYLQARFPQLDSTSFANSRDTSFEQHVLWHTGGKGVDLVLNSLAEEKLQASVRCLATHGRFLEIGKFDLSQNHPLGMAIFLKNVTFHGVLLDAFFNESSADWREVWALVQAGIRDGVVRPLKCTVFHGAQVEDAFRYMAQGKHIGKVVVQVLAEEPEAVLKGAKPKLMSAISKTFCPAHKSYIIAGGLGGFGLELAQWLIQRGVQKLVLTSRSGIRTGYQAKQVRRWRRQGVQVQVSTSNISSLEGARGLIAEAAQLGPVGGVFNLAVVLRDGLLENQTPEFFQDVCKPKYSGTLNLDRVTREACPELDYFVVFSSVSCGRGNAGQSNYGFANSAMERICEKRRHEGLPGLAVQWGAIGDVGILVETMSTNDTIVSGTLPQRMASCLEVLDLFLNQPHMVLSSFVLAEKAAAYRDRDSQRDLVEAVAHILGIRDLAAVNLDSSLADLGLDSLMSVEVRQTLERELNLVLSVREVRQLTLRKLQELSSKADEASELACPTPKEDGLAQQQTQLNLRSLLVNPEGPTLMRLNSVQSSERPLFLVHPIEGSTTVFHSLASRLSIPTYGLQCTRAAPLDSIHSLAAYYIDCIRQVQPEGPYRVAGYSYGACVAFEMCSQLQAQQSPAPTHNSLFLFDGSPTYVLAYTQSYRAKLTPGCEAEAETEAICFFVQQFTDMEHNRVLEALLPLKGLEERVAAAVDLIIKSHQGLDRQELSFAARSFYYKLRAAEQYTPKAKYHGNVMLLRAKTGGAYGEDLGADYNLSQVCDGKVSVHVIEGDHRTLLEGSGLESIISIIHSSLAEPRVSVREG

CN(C)C(=S)S
inactive: [1] | [2] | [3] | [4] | [5] | [6] | [8] | [9]
active: [7] 64.4 µM

COC(=O)Nc1cccc(OC(=O)Nc2cccc(C)c2)c1
active: [12] 9.94 µM | [13] 4.29 µM | [16] 19.8 µM
inactive: [10] | [11] | [14] | [15]

CC(=Cc1ccccc1)[N+](=O)[O-]
inactive: [11]

CCC[CH2][Sn]([Cl])([Cl])[CH2]CCC
inactive: [10] | [11] | [12] | [13] | [14] | [15] | [16] | [17] | [18]

CCCCCCCCCCCCc1cccc(S(=O)(=O)O)c1
inactive: [19] | [1] | [3] | [5] | [6] | [8]
active: [4] 45 µM | [7] 51.6 µM | [9] 16.1 µM

Cc1cc(C)cc(C)c1
inactive: [13] | [14] | [1] | [2] | [3] | [4] | [5] | [6] | [7] | [8] | [9]

CC(C)O.CC(C)O.OCCN(CCO)CCO.OCCN(CCO)CCO.[Ti]
inactive: [19] | [1] | [2] | [3] | [4] | [5] | [6] | [7] | [8] | [9]

CC(C)(C)c1cc([N+](=O)[O-])cc(C(C)(C)C)c1O
inactive: [13] | [14] | [17] | [18]

Oc1cccc(-c2ccccc2)c1
inactive: [12] | [13] | [15] | [16] | [17] | [18]
active: [14] 9.06 µM

Cc1cc(C(C)(C)c2ccc(O)c(C)c2)ccc1O
inactive: [13] | [14]
active: [12] 5 µM | [20] 5 µM | [15] 5 µM | [16] 2.91 µM

Clc1cccc(Cl)c1
inactive: [10] | [11] | [19] | [1] | [2] | [3] | [4] | [5] | [6] | [8] | [9]
active: [7] 78.1 µM

Nc1ccc(N)cc1
inactive: [10] | [11] | [13] | [14]
